In ChEMBL document CHEMBL2218924, “A broad activity screen in support of a chemogenomic map for kinase signalling research and drug discovery” (Biochem J, 2013):

Molecular target: Calcium/calmodulin-dependent protein kinase type II subunit beta (Homo sapiens) (UniProt Q13554)
Conditions: at 1 µM

Chain of Calcium/calmodulin-dependent protein kinase type II subunit beta (Homo sapiens) (Q13554 whole entry): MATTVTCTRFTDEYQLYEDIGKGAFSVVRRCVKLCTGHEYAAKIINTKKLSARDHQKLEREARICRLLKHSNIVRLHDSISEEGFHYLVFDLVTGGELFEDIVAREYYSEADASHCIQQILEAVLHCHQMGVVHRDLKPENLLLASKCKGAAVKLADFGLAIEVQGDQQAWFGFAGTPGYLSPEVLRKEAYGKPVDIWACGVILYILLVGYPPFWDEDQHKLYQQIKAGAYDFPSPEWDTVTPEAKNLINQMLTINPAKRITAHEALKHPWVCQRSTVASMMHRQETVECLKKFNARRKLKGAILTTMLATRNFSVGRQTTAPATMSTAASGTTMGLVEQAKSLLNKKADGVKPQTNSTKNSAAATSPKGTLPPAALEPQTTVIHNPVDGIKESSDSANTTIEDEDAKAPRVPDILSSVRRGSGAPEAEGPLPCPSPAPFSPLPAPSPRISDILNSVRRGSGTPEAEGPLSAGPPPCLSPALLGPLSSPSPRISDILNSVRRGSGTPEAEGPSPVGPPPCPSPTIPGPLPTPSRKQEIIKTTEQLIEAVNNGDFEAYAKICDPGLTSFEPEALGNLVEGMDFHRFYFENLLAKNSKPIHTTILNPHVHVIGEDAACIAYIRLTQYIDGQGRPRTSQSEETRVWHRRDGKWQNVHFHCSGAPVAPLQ

SMILES	residual activity
Fc1ccc(-c2nc3n(c2-c2ccncc2)CCS3)cc1	100%
CN([C@@H](Cc1ccc(OS(=O)(=O)c2cccc3cnccc23)cc1)C(=O)N1CCN(c2ccccc2)CC1)S(=O)(=O)c1cccc2cnccc12	100%
O=C(c1cc2cc(O)ccc2[nH]1)c1cc2cc(O)ccc2[nH]1	53%
CCCC(=O)Oc1ccc2[nH]c(C(=O)c3cc4ccccc4[nH]3)cc2c1	86%
CC(C)[C@H](CO)Nc1nc(Nc2cc(N)cc(Cl)c2)c2ncn(C(C)C)c2n1	92%
O=S(=O)(NCCNC/C=C/c1ccc(Br)cc1)c1cccc2cnccc12	76%
O=C1NC(=O)C(c2c[nH]c3ccccc23)=C1c1c[nH]c2ccccc12	68%
O=C(Nc1nc2ccccc2n1CCN1CCOCC1)c1cccc([N+](=O)[O-])c1	83%
COc1cc2nccc(Oc3ccc(NC(=S)NC(=O)c4ccccc4C)cc3)c2cc1OC	79%
O=C1C(Cl)=C(N2C(=O)CCC2=O)C(=O)c2ccccc21	90%
N#Cc1c(NC(=O)c2cccc3ccccc23)sc2c1CCCC2	94%
O=C1Cc2c([nH]c3ccc([N+](=O)[O-])cc23)-c2ccccc2N1	61%
COc1ccc(Cl)cc1NC(=O)Nc1cc(C)nc2ccccc12	88%
CCCCc1c(-c2ccc(O)cc2)[nH]c2nccnc12	77%
CN(C)S(=O)(=O)c1ccc2c(c1)/C(=C/c1cc3c([nH]1)CCCC3)C(=O)N2	71%
CCOC(=O)c1c(C)[nH]c(/C=C2\C(=O)Nc3ccccc32)c1C	98%

Molecular target: Calcium/calmodulin-dependent protein kinase type II subunit beta (Homo sapiens) (UniProt Q13554)
Conditions: at 10 µM

SMILES	residual activity
Fc1ccc(-c2nc3n(c2-c2ccncc2)CCS3)cc1	95%
CCN1/C(=C/C(C)=O)Sc2ccc(OC)cc21	70%
CN([C@@H](Cc1ccc(OS(=O)(=O)c2cccc3cnccc23)cc1)C(=O)N1CCN(c2ccccc2)CC1)S(=O)(=O)c1cccc2cnccc12	78%
O=C(c1cc2cc(O)ccc2[nH]1)c1cc2cc(O)ccc2[nH]1	14%
N#C/C(=C\c1ccc(O)c(O)c1)C(=O)NCc1ccccc1	89%
CCCC(=O)Oc1ccc2[nH]c(C(=O)c3cc4ccccc4[nH]3)cc2c1	85%
CC(C)[C@H](CO)Nc1nc(Nc2cc(N)cc(Cl)c2)c2ncn(C(C)C)c2n1	58%
CSc1nc(-c2ccc(F)cc2)c(-c2ccnc(NC(C)c3ccccc3)c2)[nH]1 (configuration not stated)	75%
O=S(=O)(NCCNC/C=C/c1ccc(Br)cc1)c1cccc2cnccc12	29%
Nc1nc(Nc2ccc(S(N)(=O)=O)cc2)nn1C(=O)c1c(F)cccc1F	43%
O=C1NC(=O)C(c2c[nH]c3ccccc23)=C1c1c[nH]c2ccccc12	13%
NC(=O)c1ccc(-c2nc(-c3ccc4c(c3)OCCO4)c(-c3ccccn3)[nH]2)cc1	88%
COc1cc2c(cc1OC)-c1n[nH]c(Nc3cccc(F)c3)c1C2	56%
N#C/C(=C1/Nc2ccccc2S1)c1ccnc(NCCc2cccnc2)n1	25%
O=C(Nc1nc2ccccc2n1CCN1CCOCC1)c1cccc([N+](=O)[O-])c1	83%
COc1cc2nccc(Oc3ccc(NC(=S)NC(=O)c4ccccc4C)cc3)c2cc1OC	66%
O=C1C(Cl)=C(N2C(=O)CCC2=O)C(=O)c2ccccc21	86%
N#Cc1c(NC(=O)c2cccc3ccccc23)sc2c1CCCC2	81%
O=C1Nc2ccccc2/C1=C\c1c(Cl)[nH]c2ccccc12	25%
O=c1cc(N2CCOCC2)oc2c(-c3ccccc3)cccc12	79%
Oc1cccc(-c2nc(N3CCOCC3)c3oc4ncccc4c3n2)c1	90%
O=C1Cc2c([nH]c3ccc([N+](=O)[O-])cc23)-c2ccccc2N1	76%
COc1ccc(Cl)cc1NC(=O)Nc1cc(C)nc2ccccc12	72%
Nc1nccc(-c2c(-c3ccc(F)cc3)ncn2C2CCNCC2)n1	55%
CCCCc1c(-c2ccc(O)cc2)[nH]c2nccnc12	51%
CN(C)S(=O)(=O)c1ccc2c(c1)/C(=C/c1cc3c([nH]1)CCCC3)C(=O)N2	59%
CCOC(=O)c1c(C)[nH]c(/C=C2\C(=O)Nc3ccccc32)c1C	93%

Molecular target: Calcium/calmodulin-dependent protein kinase type II subunit gamma (Homo sapiens) (UniProt Q13555)
Conditions: at 1 µM

Chain of Calcium/calmodulin-dependent protein kinase type II subunit gamma (Homo sapiens) (Q13555 whole entry): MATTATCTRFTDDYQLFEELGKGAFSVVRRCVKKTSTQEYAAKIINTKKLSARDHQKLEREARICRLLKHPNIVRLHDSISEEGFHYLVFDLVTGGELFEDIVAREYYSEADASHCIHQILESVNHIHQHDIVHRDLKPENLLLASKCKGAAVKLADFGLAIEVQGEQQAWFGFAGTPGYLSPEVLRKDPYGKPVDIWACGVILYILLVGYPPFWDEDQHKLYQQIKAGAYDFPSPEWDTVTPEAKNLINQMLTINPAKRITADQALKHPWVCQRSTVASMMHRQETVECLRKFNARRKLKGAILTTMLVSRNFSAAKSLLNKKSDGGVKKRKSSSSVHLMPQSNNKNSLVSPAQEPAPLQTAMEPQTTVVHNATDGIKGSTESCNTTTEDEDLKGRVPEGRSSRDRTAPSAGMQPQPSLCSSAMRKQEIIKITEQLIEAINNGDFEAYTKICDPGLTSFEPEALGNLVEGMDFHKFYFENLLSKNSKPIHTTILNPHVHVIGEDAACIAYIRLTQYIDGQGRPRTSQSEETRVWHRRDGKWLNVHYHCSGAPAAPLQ

SMILES	residual activity
O=C(c1cc2cc(O)ccc2[nH]1)c1cc2cc(O)ccc2[nH]1	30%
CCCC(=O)Oc1ccc2[nH]c(C(=O)c3cc4ccccc4[nH]3)cc2c1	99%
Cc1cc(C)c(/C=C2\C(=O)Nc3ccccc32)[nH]1	32%
CC(C)[C@H](CO)Nc1nc(Nc2cc(N)cc(Cl)c2)c2ncn(C(C)C)c2n1	76%
CSc1nc(-c2ccc(F)cc2)c(-c2ccnc(NC(C)c3ccccc3)c2)[nH]1 (configuration not stated)	98%
O=S(=O)(NCCNC/C=C/c1ccc(Br)cc1)c1cccc2cnccc12	100%
Nc1nc(Nc2ccc(S(N)(=O)=O)cc2)nn1C(=O)c1c(F)cccc1F	73%
O=C1NC(=O)C(c2c[nH]c3ccccc23)=C1c1c[nH]c2ccccc12	40%
COc1cc2c(cc1OC)-c1n[nH]c(Nc3cccc(F)c3)c1C2	99%
N#C/C(=C1/Nc2ccccc2S1)c1ccnc(NCCc2cccnc2)n1	80%
Oc1cccc(-c2nc(N3CCOCC3)c3oc4ncccc4c3n2)c1	98%
O=C1Cc2c([nH]c3ccc([N+](=O)[O-])cc23)-c2ccccc2N1	24%
CN(C)S(=O)(=O)c1ccc2c(c1)/C(=C/c1cc3c([nH]1)CCCC3)C(=O)N2	17%
CCOC(=O)c1c(C)[nH]c(/C=C2\C(=O)Nc3ccccc32)c1C	77%
